The record followed here is PubChem BioAssay (NCI).

Common to all, as to experiment: NCI-60 one-dose screen, 48 h (100 = growth as untreated, 0 = no growth, -100 = all killed)
Conditions in all cases: 10 µM unless noted

Experiment [1] has as its system HCT-15 colon.
The test system of experiment [2] is HT29 colon.
Experiment [3] has as its system SNB-75 CNS.
For experiment [4], the system named is SNB-19 CNS.
Experiment [5] deals with U251 CNS.
Experiment [6] deals with PC-3 prostate.
Experiment [7] deals with SK-MEL-5 melanoma.
Experiment [8] relates to UACC-62 melanoma.
The subject of experiment [9] is LOX IMVI melanoma.
Experiment [10] relates to SK-MEL-28 melanoma.

The panel holds about 83,000 compounds, 20% with a hit somewhere; the sample as a whole holds those more often.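 The test compound was applied at a single concentration to cells in 96-well plates for 48 hours, and percent growth was recorded.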 A number with no mark means an inactive call. The source made the active and inactive calls. Rule for the calls: active = growth percent below 10; inactive = the rest.

For `C=CCOc1ccc(/C(O)=C2\C(=O)C(=O)N(c3nccs3)C2c2ccccc2F)cc1` (stereo not given), the growth in experiment [1] is 82.1%; in [2], 108%; in [3], 89.8%; in [4] it was 102%; in experiment [5], 93%; in [6], 114%. The growth in experiment [7] is 94.7%; in experiment [8], 76.6%; in [9], 90.3%; in experiment [10], 107%.

Take `COc1ccc(/C=N/NC(=O)Cn2c(Cc3cccc4ccccc34)nc3ccccc32)cc1`: the growth in experiment [1] was 95.7%; in experiment [2], 108%; in [3], 102%; in experiment [4] it was 92.2%; in experiment [5], 99.7%; in experiment [6], 83.2%. Besides, the growth was 96.1% in experiment [7], 87.7% in experiment [8], 88.3% in [9] and 109% in [10].

With `COc1ccc(C2=NN(c3ccc(S(N)(=O)=O)cc3)C(c3cn(-c4ccccc4)nc3-c3ccc(Cl)cc3)C2)cc1` (stereo not given), the growth in experiment [1] was 80.8%; in experiment [2], 82.6%; in experiment [3] it was 89.9%; in experiment [4] it was 92.5%; in [5], 84.1%; in [6] it was 66.7%. The growth in [7] was 99.9%; in experiment [8], 88.5%; in experiment [9], 87.3%; in experiment [10] it was 103%.

With `COc1cc(-c2nc(-c3nc4ccccc4[nH]3)cc3c2[nH]c2ccccc23)cc(OC)c1OC`, the growth in experiment [1] was 42.3%; in experiment [2] it was 49.7%; in [3], 79.3%; in experiment [4], 66.9%; in experiment [5], 48%; in experiment [6] it was 14.1%. The growth is 29% in experiment [7], 28.5% in experiment [8], 38.7% in [9] and 44.2% in experiment [10].

Turning to `O=C(O)c1cn(C2CC2)c2cc(N3CCN(S(=O)(=O)c4ccc(Cl)c(Cl)c4)CC3)c(F)cc2c1=O`, the growth in experiment [1] is 6.24% (active); in [2] it was 0.259% (active); in experiment [3] it was 13.2%; in experiment [4], 24.7%; in experiment [5] it was 12.4%; in experiment [6] it was 16.2%. Moreover, the growth in [7] is 2.06% (active); in [8], 29.6%; in experiment [9], 1.21% (active); in [10], 48.5%.

Regarding `COc1ccc(/C=C\c2cc(OC)c(OC)c(OC)c2)c(NS(=O)(=O)c2ccc(C(C)(C)C)cc2)c1O`, the growth is 15.5% in experiment [1]; 33% in experiment [2]; 31.9% in [3]; 46.1% in experiment [4]; 24.3% in experiment [5]; 34.5% in experiment [6]. For the same compound, the growth in [7] was -19.2% (active); in [8], 39.1%; in experiment [9], 17%; in experiment [10] it was 53.7%.

With `Clc1ccc2c(c1)NC1(CCSc3ccccc31)n1nccc1-2` (stereo not given), the growth is 98.5% in experiment [1]; 90.9% in experiment [2]; 95.5% in experiment [3]; 102% in [4]; 88.6% in [5]; 81% in experiment [6]. Besides, the growth in experiment [7] was 99.4%; in [8] it was 94.7%; in [9] it was 92.3%; in experiment [10], 98.4%.

Regarding `CCOC(=O)CC/C(C)=N\Nc1ccc([N+](=O)[O-])cc1`, the growth in [1] is 35.8%; in [2], 52.9%; in [3], 93%; in [4] it was 95.5%; in experiment [5], 69.1%; in experiment [6] it was 49.7%. For the same compound, the growth was 54.3% in experiment [7], 23.5% in experiment [8], 17.1% in experiment [9] and 99.9% in [10].

Take `NC(N)=NC(N)=Nc1ccccc1-c1ccccc1`: the growth in [1] is 108%; in experiment [2], 112%; in [3], 97.4%; in [4], 111%; in experiment [5] it was 106%; in experiment [6] it was 103%. Moreover, the growth is 107% in experiment [7], 108% in experiment [8], 102% in experiment [9] and 109% in [10].

On to `O=[N+]([O-])c1cccc(-c2cc(-c3cc(Br)ccc3O)[nH]n2)c1`, for which the growth in [1] was 15.6%; in experiment [2], 48.3%; in experiment [3] it was 38.8%; in [4], 25.4%; in [5], 17.9%; in experiment [6] it was 13%. The growth in experiment [7] is 6.28% (active); in experiment [8], 15.2%; in experiment [9], 6.51% (active); in [10] it was 42.1%.

Turning to `COc1cc2oc(-c3cccc(NC(=O)Nc4ccc5c(c4)OCO5)c3)cc(=O)c2c(OC)c1OC`, the growth was 42.1% in [1]; 48.2% in experiment [2]; 21.4% in experiment [3]; 83.5% in experiment [4]; 62.1% in experiment [5]; 45.6% in [6]. Also, the growth in experiment [7] is 45.6%; in experiment [8], 62.1%; in experiment [9] it was 38.9%; in [10], 74.2%.

For `COc1cc(NCCN=C(N)NC(N)=NC(C)C)c2ncccc2c1`, the growth in experiment [1] was 100%; in experiment [2], 61.2%; in experiment [3], 63.8%; in experiment [4], 84%; in [5], 79.7%; in experiment [6], 73.4%. Moreover, the growth in experiment [7] was 37.2%; in experiment [8] it was 102%; in [9], 89.2%; in experiment [10], 86.1%.

Consider `C=C1C(=O)O[C@H]2[C@H]1CC/C(COC(=O)NCCc1ccc(Br)cc1)=C\CC[C@@]1(C)O[C@@H]21`, for which the growth was 1.58% (active) in experiment [1]; -46.7% (active) in experiment [2]; 56.8% in experiment [3]; 40.9% in experiment [4]; 41.2% in experiment [5]; 36.4% in experiment [6]. Moreover, the growth is 64% in experiment [7], -54.3% (active) in experiment [8], -68.2% (active) in [9] and 30.6% in experiment [10].

Consider `CCN(Cc1ccc(CN(CC)C(=O)C(Br)Br)cc1)C(=O)C(Br)Br`, for which the growth in experiment [1] is 24.5%; in [2] it was 6.76% (active); in experiment [3], 54.9%; in [4], 60.8%; in experiment [5], -9.38% (active); in experiment [6], 41.3%. For the same compound, the growth in experiment [7] is 12.3%; in experiment [8] it was 18.2%; in experiment [9], 37.1%; in experiment [10] it was 36.7%.

As for `COc1cc(OC)c(C(=O)/C=C/c2ccc(C(F)(F)F)cc2)c(OC)c1`, the growth in [1] was 29.4%; in experiment [2], 26.9%; in [3] it was 30%; in experiment [4], 57.5%; in experiment [5] it was 46.2%; in experiment [6], 54.5%. The growth is 62.2% in [7], 48.2% in experiment [8], 32.4% in [9] and 67.4% in experiment [10].

For `Cc1nc2scc(-c3ccccc3)n2c(=O)c1CCO`, the growth in experiment [1] was 96.1%; in [2] it was 103%; in [3], 71.6%; in experiment [4], 98.3%; in experiment [5], 103%; in [6], 87.7%. Moreover, the growth in experiment [7] was 100%; in experiment [8] it was 97.6%; in experiment [9], 92.3%; in experiment [10] it was 113%.

`Cc1ccc(S(=O)(=O)NCCCNc2nccc(-c3c(-c4ccccc4)nc4sccn34)n2)cc1`: the growth in experiment [1] was 47%; in [2], 18.5%; in experiment [3], 48.4%; in experiment [4] it was 75.4%; in experiment [5] it was 63.1%; in experiment [6], 30.9%. In addition, the growth in experiment [7] is 45%; in experiment [8], 36.5%; in experiment [9] it was 32.6%; in [10], 78.5%.

On to `O=S(=O)(NCCCNc1cc(-c2cn(-c3ccccc3)nc2-c2cccc(O)c2)ccn1)c1cccc2ccccc12`, for which the growth is 1.39% (active) in [1]; -9.29% (active) in experiment [2]; 28.1% in [3]; 64.2% in experiment [4]; 35.2% in experiment [5]; 18.5% in experiment [6]. The growth in experiment [7] was 14.2%; in experiment [8], 34.5%; in [9] it was 10.3%; in experiment [10] it was 4.71% (active).

Take `CN(C)C/C=C/C(=O)Nc1cc2c(Nc3cccc(Cl)c3F)ncnc2cc1OCCOC(F)F`: the growth in experiment [1] was 21.8%; in [2], 18.2%; in experiment [3] it was 1.35% (active); in [4], 57.1%; in experiment [5], 50.3%; in experiment [6], 40.2%. Moreover, the growth in experiment [7] was 73.4%; in [8], 53.5%; in experiment [9], 43.9%; in [10], 78.2%.

For the compound `CC/C=C\C[C@H](O)C/C=C1/C(=O)C(Cl)=C[C@@H]1C/C=C\CCCC(=O)O`, the growth was 16.2% in experiment [1]; 18.7% in experiment [2]; 71.7% in [3]; 74.7% in [4]; 17.5% in experiment [5]; 43.7% in experiment [6]. For the same compound, the growth was 69.1% in [7], 1.46% (active) in [8], 4.09% (active) in experiment [9] and 43.7% in experiment [10].

Take `O=C(Cc1n[nH]c(=O)c2ccccc12)OCc1c(Cl)cccc1Cl`: the growth was 43.6% in experiment [1]; 51.4% in experiment [2]; 90% in [3]; 105% in [4]; 54% in experiment [5]; 80.5% in experiment [6]. For the same compound, the growth is 56.9% in experiment [7], 70.4% in experiment [8], 47.1% in [9] and 112% in [10].

Turning to `CCn1cc(C(=O)O)c(=O)c2cc(F)c(N3CCN(S(=O)(=O)c4ccc(Cl)cc4Cl)CC3)cc21`, the growth in experiment [1] was 7.58% (active); in experiment [2], 1.87% (active); in experiment [3], 74.8%; in [4], 26.2%; in experiment [5], 12.1%; in experiment [6], 1.6% (active). Moreover, the growth is -55% (active) in [7], 16.1% in experiment [8], -35.4% (active) in experiment [9] and 107% in experiment [10].

On to `COc1ccc(/C=C/C(=O)c2ccc(NC(=O)CN3CCN(c4cc5c(cc4F)c(=O)c(C(=O)O)cn5C4CC4)CC3)cc2)cc1`, for which the growth is 108% in [1]; 114% in experiment [2]; 89.2% in [3]; 94.7% in experiment [4]; 98.6% in [5]; 92.4% in [6]. Further, the growth in experiment [7] is 94%; in experiment [8], 93.2%; in experiment [9], 76.9%; in [10], 106%.

As to `COc1ccc2c(c1)C=CC(C#N)N2C(=O)c1ccccc1` (stereo not given), the growth is 9.74% (active) in [1]; 5.77% (active) in experiment [2]; -14.7% (active) in [3]; 43.8% in experiment [4]; 28.6% in experiment [5]; 19% in experiment [6]. The growth in experiment [7] was -6.27% (active); in experiment [8] it was 26.3%; in experiment [9] it was 20%; in experiment [10], 58.9%.

In the case of `CC(C)(C)OC(=O)N1C/C(=C\c2cccs2)C(=O)/C(=C/c2cccs2)C1`, the growth in experiment [1] was 85.1%; in experiment [2], 86.4%; in [3] it was 78.9%; in experiment [4], 94.5%; in experiment [5] it was 83.7%; in [6], 74.7%. The growth in [7] is 87.9%; in experiment [8] it was 66.7%; in experiment [9] it was 90.9%; in experiment [10], 106%.

In the case of `CC(=O)c1cc(C(=O)c2ccc3c(c2)Sc2ccccc2N3)c2cc(C)ccn12`, the growth was 8.38% (active) in [1]; -57% (active) in experiment [2]; 9.11% (active) in experiment [3]; 31.6% in [4]; 11.3% in experiment [5]; 18% in experiment [6]. Further, the growth was -26.6% (active) in experiment [7], 30.2% in experiment [8], 17% in [9] and 56.1% in experiment [10].
